Source: PubChem BioAssay
The list is not random: actives were taken first. Their share in the collection is about 21%.
Pf growth 48h: Primary qHTS for delayed death inhibitors of the malarial parasite plastid, 48 hour incubation; P. falciparum luciferase growth in erythrocytes, 48 h; Potency, µM (highest dose often 28.7 µM), inactives show at the top dose activity change, negative = inhibition, hits mostly inhibitors; 310,000 tested, 5.9% active; AID 504832, 2011; also: potency is read from the fitted curve at half-maximal effect; % is scaled to controls: 0 for no effect and ±100 for the full control effect
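Firefly luciferase activity from engineered P. falciparum reports growth; inhibitors lower the luminescent signal. Cultures contained 2% hematocrit erythrocytes at 0.1% final parasitemia.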
Pf growth 96h: Primary qHTS for delayed death inhibitors of the malarial parasite plastid, 96 hour incubation; P. falciparum luciferase reporter growth, 96 h; Potency, µM (series often up to 28.7 µM), inactives show top-dose activity change, negative = inhibition, hits mostly inhibitors; 320,000 tested, 6.9% active; also: potency is read from the fitted curve at half-maximal effect; % is scaled to controls: 0 for no effect and ±100 for the full control effect
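P. falciparum expressing integrated firefly luciferase grown in erythrocytes (2% hematocrit, 0.05% parasitemia final) with compounds for 96 hours at 37 C, 5% CO2. Growth inhibition read as loss of luminescence after adding luciferase detection reagent.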
Shiga toxin inh: A qHTS for Small Molecule Inhibitors of Shiga Toxin; Vero cells, Shiga toxin protein synthesis inhibition reporter; inhibition, % at 38.7 µM; 290,000 tested, 9.2% active; AID 2315, 2010; in the data active = inhibition mostly above about 28%, no sharp cut-off; inactive = mostly below about 43%; also: 0% is about no effect
HCMV antiviral: qHTS Assay for inhibitors of the human cytomegalovirus (HCMV); HFF cells, HCMV-luciferase reporter, 72 h; active compounds read low; activity change, negative = inhibition, % at 57.5 µM; 410,000 tested, 4.5% active; in the data active = activity change below about -60%; inconclusive = no clear call, values can overlap the other calls; inactive = above about -39%; also: % is scaled to controls: 0 for no effect and ±100 for the full control effect
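Inhibition of viral replication was scored as loss of reporter luminescence in HFFs infected with HCMV-luciferase (MOI 1 PFU/cell) for 72 h; compounds tested at 2 doses, normalized to buffer and Salinomycin controls.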
CHX counter: Cycloheximide Counterscreen for Small Molecule Inhibitors of Shiga Toxin. cell reporter, cycloheximide protein synthesis inhibition counterscreen. max response, %. 300,000 tested, 12% active. AID 2314, 2010; in the data active = max response mostly above about 13%, no sharp cut-off; inactive = mostly below about 14%; also: read at 38.3 µM for the half of the compounds with a filed dose; 0% is about no effect
HCV inh: qHTS Assay for Inhibitors of Hepatitis C Virus (HCV); Huh7.5.1 HCVcc-Cre infection, luciferase reporter, 44 h; Potency, µM (titrated, usually from 41.8 µM), for inactives: at the highest dose activity change, negative = inhibition, actives largely listed as inhibitors; 340,000 tested, 3.4% active; AID 651820, 2012; also: potency is read from the fitted curve at half-maximal effect; % is scaled to controls: 0 for no effect and ±100 for the full control effect
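Antiviral activity was scored by luciferase reporter output from cells infected with HCVcc-Cre (~0.5 moi) in presence of compound, 44 h infection period, cells seeded 1,000/well 4 h prior.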
An asterisk follows results filed as active; i = inactive; ? = inconclusive; . = no result shown; ! = not active in a repeat. Unless noted, calls follow the shape of the dose curve; as a rule, active = well fitted inhibition curve with a large enough effect; inconclusive = small, poorly fitted or top-dose-only effect, or another doubt; inactive = no such curve, though single readings can be large or run the other way.

SMILES	Pf growth 48h	Pf growth 96h	Shiga toxin inh	HCMV antiviral	CHX counter	HCV inh
CCOc1ccc(OCCC(=O)N2CCN(S(=O)(=O)c3cccc(F)c3)CC2)cc1	16%	?	.	-21	.	2%
COC(=O)c1sccc1-c1ccc(C(=O)Nc2cccnc2)o1	101%	i	127*	?	39*	?
COc1ccc(C(C)(C)C)cc1N1C(=O)[C@@H]2CSCCS(=O)(=O)N2C1=O	.	.	.	-12	.	.
Cc1cc(C(=O)CCl)c(C)n1-c1cccc(S(=O)(=O)N2CCOCC2)c1	-27%	-113%	-27	-29	16	?
Nn1nnc2ccccc21	40%	52%	24	2	14*	26%
CC1=C(C(=O)Nc2ccc(C)cc2C)C(c2cccn2C)n2ncnc2N1 (stereo not given)	.	.	.	4	.	.
COc1ccc(C=CC(O)CCN2CCC3CCC(C3)C2)cc1 (stereo not given)	.	.	.	-66*	.	-10%
Brc1ccc(-c2nnc(SCCC3OCCCO3)o2)cc1	47%	-17%	59*	10	42*	2%
O=C(CSc1nnc(-c2ccccn2)o1)Nc1ccccc1Cl	106%	-5%	71*	21	33*	-1%
N#Cc1ccccc1NC(=O)Cn1cnc2onc(-c3cccc(F)c3)c2c1=O	.	.	.	10	.	.
Cc1sc2ncnc(OCC(=O)N3CC(=O)Nc4ccccc43)c2c1C	1%	-25%	13	20	7	-5%
Cc1cc2nc(-c3ccco3)c(Cc3cccc(Cl)c3)n2c(C)c1Br	.	.	.	6	.	.
COc1cccc(C2CC(c3c(-c4ccccc4)c4cc(Cl)ccc4[nH]c3=O)=NN2S(C)(=O)=O)c1OC (stereo not given)	7.4µM*	.	23	-6	7	11µM*
CCOC(=O)c1c(C)[nH]c(C(=O)N2CCC(C(=O)OCC)CC2)c1C	4%	12%	-10	7	14	-6%
Cc1cc(SCC(=O)N/N=C/c2ccc(O)c(O)c2O)c(C)cc1Br	13µM*	.	-17	-26	-3	?
COc1cccc(OC)c1OC(=O)/C=C/c1ccc(C)o1	-1%	2%	-3	20	-5	4%
O=C(N/N=C/c1ccc(Br)s1)c1ccccc1[N+](=O)[O-]	6%	2%	13	1	7	-20%
CCOc1cc(/C=N\NC(=O)c2ccc(NC(=O)C(C)(C)C)cc2)ccc1OC(=O)c1ccc(C)cc1	.	16%	-8	-5	-3	22%
CC(=O)Nc1ccc(C(=O)OCC(=O)NCc2cccs2)cc1	20%	15%	.	0	.	10%
COc1ccc(S(=O)(=O)CCC(=O)N2CCN(c3ccccc3F)CC2)cc1	2%	5%	-9	?	-2	8%
Cc1nc(NC(=O)C2CC2)sc1C	?	24%	3	-30	10	31%
Cc1cccc(NC(=O)Nc2nnc(N3CCCCC3C)s2)c1C (stereo not given)	.	2.1µM*	-12	47	-5	9%
O=C(C[C@@H]1C/C=C\CCC(=O)O[C@H](c2ccccc2)CNC1=O)N[C@H](CO)Cc1ccccc1	.	.	.	10	.	24%
Cn1c(C(C(=O)NCC2CCCO2)N(CCc2ccccc2)C(=O)Cn2nnc3ccccc32)nc2ccccc21 (stereo not given)	?	?	-15	-65*	-5	11%
CN(C)c1ccc(/C=N/OC(=O)Nc2ccccc2)cc1	96%	?	52*	79	37*	-12%
SMILES	Pf growth 48h	Pf growth 96h	Shiga toxin inh	HCMV antiviral	CHX counter	HCV inh
Cn1cnc(S(=O)(=O)N2CCC(C(=O)NCc3ccc(Cl)cc3)CC2)c1	.	.	.	3	.	.
COc1ccc(S(=O)(=O)N2CCC3(CC2)OCCN3S(=O)(=O)c2cccs2)cc1	?	?	.	-25	.	?
O=C(CSc1nc2ccccc2c(=O)n1CCCN1CCOCC1)Nc1ccc(F)c(Cl)c1	.	.	.	-18	.	1.8µM*
Cc1cc(C)c2ccc(N)nc2c1O	4.1µM*	196%	-6	-105*	-1	11µM*
CCOC(=O)c1ccc(Nc2cc(C)nc(-c3ccccc3)n2)cc1	10µM*	51%	27	-76*	0	?
CCc1c(-c2ccccc2)nc2ccccc2c1C(=O)NCc1ccc(C)cc1	.	.	.	-17	.	.
CC1(C)C2CCC1(C)C(OCC[N+](C)(C)CC(=O)OC1CCCCC1)C2 (stereo not given)	1.5µM*	0.52µM*	-14	?	-2	7%
O=C(Nc1cc(Cl)ccc1-n1cncn1)c1ccc([N+](=O)[O-])s1	?	?	-23	.	19*	7.9µM*
CCc1nc2nc(C)cc(Nc3ccc(OC)cc3)n2n1	.	.	.	-5	.	.
C=CCc1ccc(OCC(O)CN2CCC(Cc3ccccc3)CC2)c(OC)c1 (stereo not given)	?	?	-8	30	8	6.3µM*
COc1cccc2cc(CC(=O)c3cc(C)ccc3C)c(=O)oc12	?	6%	71*	-5	28*	?
S=C(Nc1ccc(Cl)cc1)c1nc2ccccc2[nH]1	-42%	?	66*	-36	59*	11µM*
CCOC(=O)Cc1nnc(Nc2cccc(C)c2)c2ccccc12	-27%	-13%	-12	18	-4	8%
Cc1nc(CCNC(=O)c2ccccc2)cs1	26%	43%	17	-7	17*	8%
Cc1cc(C(=O)CSc2nc(N)cc(N)n2)c(C)n1CC1CCCO1 (stereo not given)	.	.	.	-25	.	-24%
COc1ccccc1C(=O)Nc1ccc(-c2nnn(CC(=O)NCc3ccco3)n2)cc1	?	-1%	1	?	-2	-21%
COc1ccc(Br)cc1C(=O)Nc1ccc(Cc2ccncc2)cc1	?	?	-7	-24	-5	?
C=C(Nc1ccc(OCC)cc1)Nc1ccc(OCC)cc1	-6%	-5%	-6	.	-5	.
CCN(CC)CCCNC(=O)c1c(O)c2ccccc2n(Cc2ccccc2)c1=O	9.3µM*	44%	-11	-19	-3	-20%
COCCCNC(=O)Cn1c(=O)n(-c2cccc(C)c2)c(=O)c2c1c1cc(C)ccc1n2C	.	.	.	-21	.	.
COc1ccc(-c2c(C(C)=O)c(C)n(C)c2C)cc1	25%	12µM*	6	-18	-3	6%
COc1ccc(C(=O)/C=C\c2ccc(NC(=O)c3cccs3)cc2)cc1	?	78%	-2	30	-4	?
O=S1(=O)N=C(Nc2ccc(O)cc2)c2ccccc21	7%	9%	9	-10	-1	2%
COc1ccc2c(c1)c(CC(=O)Nc1ccc(C(C)=O)cc1)c(C)n2C(=O)c1ccc(Cl)cc1	-20%	-26%	83*!	19	47*	-28%
O=C(OC(C(=O)Nc1ccc(Cl)cc1C(F)(F)F)c1ccccc1)c1c(Cl)cccc1Cl (stereo not given)	12µM*	0%	-9	?	1	-22%
